# MCF10A rerep – A quantitative high throughput screen for small molecules that induce DNA re-replication in MCF 10a normal breast cells | MCF 10A DNA re-replication, Hoechst nuclear intensity, 48 h | Potency, µM (top dose mostly 46.1 µM), without a hit: at the top dose activity, positive = re-replication, usual class: activators | 2.9% of 350,000 active; note: potency is the fitted concentration of half-maximal effect; % of control where 0% means no effect; nearly all actives have a fitted effect of over 50% in size
# KB-V1 MDR tox – qHTS assay for MDR1-selective chemotherapeutics: Primary screen using the drug-selected MDR subline cells KB-V1 | 3.4% of 400,000 active | AID 1347076, 2019 | Potency, µM (doses to about 46.1 µM), usual class: cytotoxic | KB-V1 MDR cells viability, CellTiter-Glo, 72 h; note: potency is the fitted concentration of half-maximal effect; % is set by controls: 0 for no effect and ±100 for the full control effect; nearly all actives have a fitted effect of over 60% in size
#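 Cytotoxicity via CellTiter-Glo luminescence after 72 h compound exposure at 37 degrees C. Cells: drug-selected KB-V1 line, DMEM phenol-red free plus 10% FBS. Compounds tested at multiple concentrations; normalized data fitted to concentration-effect curves.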
# KB-3-1 tox – qHTS assay for MDR1-selective chemotherapeutics: Primary screen using the parental adenocarcinoma cell KB-3-1; 1.4% of 400,000 active; Potency, µM (series often up to 46.1 µM), actives largely listed as cytotoxic; KB-3-1 viability, CellTiter-Glo ATP luminescence, 72 h; AID 1347075, 2019; note: potency is the fitted concentration of half-maximal effect; % is set by controls: 0 for no effect and ±100 for the full control effect; nearly all actives have a fitted effect of over 60% in size
#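 Cells are dispensed, compounds pinned in, plates held at 37 °C for 72 h, then CellTiter-Glo is added and luminescence read after 10 minutes. Cell line: parental KB-3-1 in phenol-red-free DMEM, 10% FBS.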
# IL-1B inflam inh – qHTS for Inhibitors of Inflammasome Signaling: IL-1-beta AlphaLISA Primary Screen | THP-1 LPS/ATP IL-1B secretion, AlphaLISA, 16 h; hits give low values | activity change, % at 57.5 µM | 4.7% of 360,000 active; in the data active = activity change below about -50%; inconclusive = mostly about -30% to -49%; note: % is set by controls: 0 for no effect and ±100 for the full control effect
#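 Secreted IL-1B measured by AlphaLISA bead assay after 16 h compound exposure of THP-1 cells; compounds (final up to 57.5 uM) added 1 h before LPS (250 ng/mL) and ATP (1.25 mM) stimulation; lower signal means less secretion.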
# SW480 rerep – A quantitative high throughput screen for small molecules that induce DNA re-replication in SW480 colon adenocarcinoma cells; SW480 DNA re-replication, Hoechst DNA content imaging, 48 h; Potency, µM (series often up to 46.1 µM), without a hit: at the highest dose re-replication activation, usual class: activators; 1.8% of 340,000 active; note: potency is the fitted concentration of half-maximal effect; % of control where 0% means no effect; nearly all actives have a fitted effect of over 55% in size
#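 250 cells/well; 23 nL cpd via pin tool; 48 hr, 37 C, 5% CO2; Hoechst 40 min; imager read of total nuclear intensity, ex 405/em 500-530 nm.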
# An asterisk follows results filed as active; i = inactive; ? = inconclusive; / = no result shown; [ ] = another dose, or the depositor's remark. In the library only some 9.9% were active in any assay of this set; here they are far more common. Unless noted, calls come from the whole dose curve; as a rule, active = well fitted curve in the direction sought with a large enough effect; inconclusive = small, poorly fitted or top-dose-only effect, or another doubt; inactive = no such curve, though single readings can be large; an effect the other way counts as inactive or inconclusive.
SMILES,MCF10A rerep,KB-V1 MDR tox,KB-3-1 tox,IL-1B inflam inh,SW480 rerep
Cc1cc(OC(C)C(=O)N2C[C@H]3C[C@@H](C2)c2cccc(=O)n2C3)c2c(C)c(C)c(=O)oc2c1 (stereo partly specified),-3%,i,i,1,-33%
O=c1[nH]c(=O)n(C2CCCCC2)c(O)c1C1=Nc2ccccc2SC(c2ccccc2)C1 (stereo unspecified),/,i,i,/,/
CC(=O)Nc1ccc(SCC(=O)c2cc(C)n(-c3ccccc3)c2C)cc1,0%,?,i,-9,-2%
O=C(Oc1ccccc1C(=O)N1CCOCC1)c1ccc(Br)cc1,1%,i,i,-12,-3%
CCN1CCN(CC(=O)Nc2cc(S(=O)(=O)N3CCCCC3)ccc2Cl)CC1,?,i,i,-12,-10%
Nc1ncnc(Oc2ccccc2F)c1[N+](=O)[O-],3%,i,i,-89*,-2%
CN(CC(=O)Nc1ccc(F)cc1)C(=O)Cn1cnc2ccc([N+](=O)[O-])cc2c1=O,4%,i,i,2,0%
COc1cc2c(cc1OC)CN(c1ccc3ccccc3n1)CC2,?,i,i,-89*,2%
CCCCCCCCN1C(=O)[C@H](CC(=O)NCc2ccccc2)C[C@@]2(C(=O)OCC)CCCC=C12,/,?,i,-72*,/
COc1cccc(Cn2c(Cn3c(-c4cnccn4)nc4ccccc43)nc3ccccc32)c1,/,?,i,0,/
COc1ccc(S(=O)(=O)N(CC(=O)Nc2ccccc2Br)Cc2ccccc2)cc1,/,?,16µM*,/,/
CN(C)S(=O)(=O)c1ccc(C(=O)NCCC(=O)N2CCCC2)cc1,0%,i,i,22,-6%
CCOc1ccc2[nH]c3c(N4CCN(c5ccccn5)CC4)ncnc3c2c1,12%,i,?,-77*,?
CNc1c(NC(=O)c2ccc3c(c2)OCO3)c(=O)oc2ccccc12,-1%,?,i,-13,-2%
CCC(NC(=O)c1cccc(Cn2nc(C)c([N+](=O)[O-])c2C)c1)c1ccc(C(C)C)cc1 (stereo unspecified),4%,2.9µM*,i,36,-5%
CC(=O)c1cccc(Nc2cc(C)nc3nc(-c4ccccc4C)nn23)c1,/,i,i,/,/
COc1cc2ccccc2cc1C(=O)Nc1ccc2oc(-c3cccc(C)c3)nc2c1,/,i,i,/,/
COc1ccc(NC(=O)N2CCN(c3cccc(C(F)(F)F)c3)CC2)cc1OC,5%,13µM*,i,0,1%
O=S(CC(O)COCc1ccc(Cl)cc1)c1ccccn1 (stereo unspecified),-8%,i,i,-12,-6%
CCOC(=O)c1c(SCCN2CCCCC2)n(-c2ccccc2)c(=S)n(-c2ccccc2)c1=O,9.2µM*,i,i,0,12µM*
O=C(Nc1ccc(N2CCN(C(=O)c3ccccc3)CC2)cc1)c1ccc(Br)o1,22%,?,i,-54*,2%
Cc1ccc(-c2csc(NC(=O)c3ccc([N+](=O)[O-])o3)n2)cc1,4.1µM*,i,?,-106*,6.5µM*
CCc1cccc(NC(=O)Cn2c(=O)c3cccn3c3ccccc32)c1,18µM*,i,i,20,3%
Nc1c(C(=O)N2CCCC2)sc2nc(-c3ccccc3)ccc12,18µM*,i,i,?,18µM*
Cc1ccc(C)c(Cn2cnc3c(cnn3-c3ccc(F)cc3)c2=O)c1,/,i,i,/,/
SMILES,MCF10A rerep,KB-V1 MDR tox,KB-3-1 tox,IL-1B inflam inh,SW480 rerep
Cc1cc(Nc2ccc(Cl)cc2)n(-c2cccc(Cl)c2)n1,26µM*,?,?,9,?
Cc1sc2ncnc(N3CCC(C(=O)NNC(=O)COc4ccc(Cl)cc4)CC3)c2c1C,?,i,i,-13,-5%
O=C1c2cccc3cccc(c23)C(=O)N1CC1CCN(S(=O)(=O)c2ccccc2)CC1,-1%,i,i,31,2%
O=C(Cn1nc(CNc2ccc(Cl)cc2)[n+]2c1CCCCC2)c1ccc(Br)cc1,24%,i,?,-52*,-5%
C/C(=N\NC(=O)c1ccc(OC2CCCC2)cc1)c1ccc(O)cc1,?,?,3.7µM*,-14,9%
O=C(NCc1nnc(SCC(=O)N2CCCCCC2)o1)c1ccco1,-4%,i,i,13,-4%
CC(=O)c1c(NCCc2ccccc2)nc(=S)n(-c2ccccc2)c1C,?,?,i,-101*,70%
O=C(Nc1ccc(N2CCCCC2)c(C(=O)O)c1)c1ccco1,-1%,i,i,0,-6%
CC1(C)OC(=O)C=C[C@]2(C)[C@H]3CC[C@@]4(C)[C@H](c5ccoc5)OC(=O)[C@H]5O[C@]54[C@]3(C)C(=O)C[C@@H]12,-5%,i,i,-5,-4%
COc1cc(OC)cc(C(=O)N[C@H](C(=O)NC2CCCc3ccccc32)C(C)C)c1 (stereo partly specified),8%,?,?,16,?
O=C(O)c1cc([N+](=O)[O-])ccc1NCCCc1ccccc1,-4%,i,i,-6,?
c1ccc(Nc2nc(NCc3ccco3)c3ccccc3n2)cc1,?,?,?,-94*,?
Cc1cccc(NC(=O)/C(C#N)=C/c2cccc([N+](=O)[O-])c2)n1,21µM*,i,i,16,?
COc1cccc(/C=C2\CCc3ccccc3C2=O)c1,-2%,i,i,-6,0%
CCCCCCCCN1C(=O)[C@H](CC(=O)NCCCOCCCC)C[C@@]2(C(=O)OC)CCCCC=C12,/,13µM*,?,-78*,/
CCc1ccc(C2=NN(c3ccc(S(N)(=O)=O)cc3)C(c3ccc(F)cc3)C2)cc1 (stereo unspecified),?,?,?,-87*,9.2µM*
Cc1c(CCC(=O)NCCCn2ccnc2)c(=O)oc2c(C)c3occ(C(C)(C)C)c3cc12,?,i,i,-97*,21µM*
CCOC(=O)c1c(NC(=O)COc2ccc(Cl)cc2Cl)sc2c1CCCCC2,/,i,i,/,/
O=C(Nc1c2c(nn1-c1ccc(F)cc1)CS(=O)C2)c1ccc2c(c1)OCO2 (stereo unspecified),2%,i,i,2,-1%
Cc1ccc2nc3c(cc2c1)CN(Cc1ccco1)C(=NCC1CCCO1)S3 (stereo unspecified),16%,?,?,-15,?
CCC1(O)CC2CN(CCc3c([nH]c4ccccc34)C(C(=O)OC)(c3cc4c(cc3OC)N(C=O)C3C(O)(C(=O)OC)C(OC(C)=O)C5(CC)C=CCN6CCC43C65)C2)C1 (stereo unspecified),?,16µM*,0.046µM*,26,0.16µM*
COc1cc2c(cc1OC)C(C)N(C(=O)Nc1cc(C)cc(C)c1)CC2 (stereo unspecified),3.7µM*,6.5µM*,?,35,?
CC(C)(C)c1csc(NC(=O)CCS(=O)(=O)c2ccc(F)cc2)n1,/,i,i,-5,/

# From PubChem BioAssay
